Compounds with a hit are over-represented: about 19% of the library has one in this group of screens.
HT1080NT lethal: qHTS for induction of synthetic lethality in tumor cells producing 2HG: qHTS for the HT-1080-NT fibrosarcoma cell line; HT-1080-NT fibrosarcoma viability, CellTiter-Glo ATP luminescence, 48 h; Potency, µM (doses to about 46.1 µM), without a hit: at the top dose activity, negative = less viability, usual class: cytotoxic; hit rate 1.6% among 360,000; AID 686970, 2013;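 further: NT is the 2HG producing partner of a matched IDH1 knockdown line; potency means the concentration at half of the fitted maximal effect; 0% = DMSO-treated cells and -100% = media-only wells without cells; nearly all actives have a fitted effect of over 55% in size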
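A 48-hour cytotoxicity screen used HT-1080-NT cells plated 2 hours before compound delivery. ATP-based CellTiter-Glo luminescence measured viability, normalized to DMSO and no-cell controls.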
ELG1 DNA repair: qHTS screen for small molecules that inhibit ELG1-dependent DNA repair in human embryonic kidney (HEK293T) cells expressing luciferase-tagged ELG1; HEK293T ELG1-luciferase reporter, luminescence, 16 h; DNA damage induced by 5-fluorouridine; Potency, µM (highest dose often 46.1 µM), for inactives: top-dose activity change, negative = inhibition, usual class: inhibitors; hit rate 2.3% among 330,000; further: potency means the concentration at half of the fitted maximal effect; nearly all actives have a fitted effect of over 55% in size
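Overnight (16 hr) co-exposure of 2,000 cells/well to 5-fluorouridine and compound at 37 °C preceded detection. Luciferase was quantified via ONE-Glo luminescence; loss of signal denotes inhibition.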
HT1080 IDH1KD tx: qHTS for induction of synthetic lethality in tumor cells producing 2HG: qHTS for the HT-1080-IDH1KD cell line. AID 686971, 2013. Potency, µM (top dose mostly 46.1 µM), inactives show at the highest dose activity, negative = toxicity, most hits filed as cytotoxic. hit rate 2% among 360,000. HT-1080 IDH1 knockdown viability, ATP luminescence, 48 h;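 further: potency means the concentration at half of the fitted maximal effect; 0% = DMSO wells and -100% = cell-free medium wells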
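After a 2 h attachment period, IDH1KD HT-1080 cells took pin-transferred compound for 48 h at 37 °C; ATP-based luminescence after 10 min room-temperature reagent incubation reported viability.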
TDP1 cell CPT: qHTS for Inhibitors of human tyrosyl-DNA phosphodiesterase 1 (TDP1): qHTS in cells in presence of CPT | Potency, µM (series often up to 46.2 µM), inactives show top-dose activity change, negative = growth inhibition, usual class: inhibitors | chicken DT40 Tdp1-/-;hTDP1 cells + 20 nM CPT, ATP luminescence, 48 h | hit rate 12% among 420,000 | AID 686979, 2013; further: potency means the concentration at half of the fitted maximal effect; nearly all actives have a fitted effect of over 55% in size
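Chicken DT40 Tdp1-/- cells complemented with human TDP1, 400 cells/well, exposed to compounds plus 20 nM camptothecin for at least 48 h at 37 C; viability read as ATP content by CellTiter-Glo luminescence.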
DT40 TDP1 no CPT: qHTS for Inhibitors of human tyrosyl-DNA phosphodiesterase 1 (TDP1): qHTS in cells in absence of CPT; DT40 Tdp1-/- hTDP1 cells, no CPT, ATP luminescence, 48 h; Potency, µM (doses to about 46.2 µM), without a hit: at the top dose activity change, negative = growth inhibition, hits mostly inhibitors; hit rate 15% among 420,000; AID 686978, 2013; further: potency means the concentration at half of the fitted maximal effect; nearly all actives have a fitted effect of over 55% in size
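Camptothecin absent (DMSO only). Human TDP1-complemented DT40 knockout cells, 400 cells/well, 37 °C for minimum 48 hr; ATP measured via CellTiter-Glo, 30 min dark incubation, luminescence.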
IL1B secr inh: qHTS for Inhibitors of Inflammasome Signaling: IL-1-beta AlphaLISA Primary Screen; hit rate 4.7% among 360,000; THP-1 LPS/ATP IL-1B secretion, AlphaLISA, 16 h; hits give low values; activity change, % at 57.5 µM; AID 743279, 2014; in the data active means activity change below about -50%; inconclusive means mostly about -30% to -49%
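Secreted IL-1B measured by AlphaLISA bead assay after 16 h compound exposure of THP-1 cells; compounds (final up to 57.5 uM) added 1 h before LPS (250 ng/mL) and ATP (1.25 mM) stimulation; lower signal means less secretion.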
* hit, by the source's call; ? = inconclusive; / = not tested or not shown. Unless noted, the call rests on the fitted dose curve; in most records, active means well fitted curve in the direction sought with a large enough effect; inconclusive means small, poorly fitted or top-dose-only effect, or another doubt; inactive means no such curve, though single readings can be large; an effect the other way counts as inactive or inconclusive. Unless noted, on the % scale 0 is the no-effect control and ±100 the full control effect.

SMILES	HT1080NT lethal	ELG1 DNA repair	HT1080 IDH1KD tx	TDP1 cell CPT	DT40 TDP1 no CPT	IL1B secr inh
Cc1ccc(NC(=O)C2CC(=O)N(C(C)C)C2)cc1C (stereo unspecified)	15%	-20%	4%	-15%	-17%	-65*
Cc1cc(NC(=O)CCC(=O)N(CC(=O)NCC2CCCO2)c2ccc(C)c(C)c2)no1 (stereo unspecified)	8%	24%	4%	8%	-3%	0
CC1CN(CC(=O)NCc2ccc(F)cc2)CC(C)O1 (stereo unspecified)	10%	17%	3%	6%	11%	42
O=C(Nc1cccc(Cl)c1)Nc1csc([N+](=O)[O-])c1	21µM*	?	7.3µM*	2.9µM*	2.3µM*	/
O=C(c1ccc(Cl)cc1)C(CN1CCCC1)c1ccccc1 (stereo unspecified)	18µM*	?	21µM*	4.1µM*	4.1µM*	-98*
O=C(NCc1ccncc1)C1CCN(S(=O)(=O)Cc2ccccc2)CC1	-10%	-11%	0%	-17%	2%	-64*
COc1ccc(-c2c3c(=O)n(C)c(=O)n(C)c3cn2-c2cc(OC)ccc2OC)cc1	-17%	?	?	?	23µM*	-9
O=C(CSc1ncnc2ccccc12)NCc1ccco1	20%	-2%	23%	-6%	-19%	2
C#CCOCCOCCOCCNc1nc(N2CCOCC2)nc(N2CCN(C(=O)[C@H](CCCCN)n3cc(CCCC)nn3)CC2)n1	11%	/	11%	0.21µM*	1.3µM*	12
O=S(=O)(c1ccc(Cl)cc1)c1nnn2c1nc(NCc1cccs1)c1sccc12	/	/	/	?	23µM*	/
COc1ccc(-n2nc(C(=O)N3CCN(c4ccccc4OC)CC3)c3c4ccccc4n(C)c3c2=O)cc1	/	/	/	-6%	3%	/
COc1ccc(CNc2nc(NCc3ccc(OC)cc3)n(C(=O)c3ccccc3[N+](=O)[O-])n2)cc1	-4%	-4%	-4%	-15%	-13%	-17
CCOc1cc(N2CCOCC2)c(OCC)cc1NC(=O)c1c(-c2ccccc2Cl)noc1C	-28%	?	-5%	10µM*	7.3µM*	-3
O=C(N/N=C\c1ccccn1)c1ccccc1O	-3%	?	?	15µM*	?	-123*
Cc1ccc(C)c(NC(=O)c2ccc3c(=O)n4c(nc3c2)CCC4)c1	8%	?	3%	-6%	?	-1
Cc1c(Cl)cccc1NC(=O)Cn1nnc2sc3c(c2c1=O)CCCC3	/	/	/	-9%	3%	/
OCC[C@@H]1C[C@H](O)[C@@H](O)[C@]2(OCc3cc(C(F)(F)F)ccc32)O1	15%	/	19%	-10%	3%	36
O=C(c1cccnc1Cl)N(Cc1ccccc1)Cc1ccccc1	0%	?	-6%	?	9.2µM*	-67*
Cc1cccc(-n2ncc3c2CCCC3NC(=O)CCc2cccnc2)c1C (stereo unspecified)	-6%	?	-7%	?	?	21
CC(C)Oc1ccc(C(=O)CCN2CCCCC2)cc1	-5%	11%	1%	?	?	-30
